According to publication PMC7819943, “Rice protein-binding microarrays: a tool to detect cis-acting elements near promoter regions in rice”:
In all, about 68,000 sequences were measured (“fluorescence intensity (a.u.)”: median about 9,100, highest 2% from about 16,000 on). Many of the other results were omitted from the sample, so the highest values are more common in it than they were.

Molecular target: OsWRKY34 (Oryza sativa, UniProt Q0JBA9 1-250)
Experiment: protein-binding microarray (RPBM); PBS, 2% BSA, 51.3 ng/ul salmon testes DNA, 50 uM zinc acetate, 200 nM TF, 25 C, 1 h; high values mean tight binding
Conditions: protein: recombinant; tags: N-terminal polyhistidine and DsRed monomer fusion (pET32a); label: CyDye5-dUTP incorporated in the synthesized complementary strand; 3' TTTTT single-stranded linker to array surface; dsDNA, one strand shown
How it was run: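 Binding signal is defined as the fluorescence intensity of each feature in arbitrary units, read on an Axon 4000B scanner. Transcription factors with N-terminal polyhistidine and DsRed fusions came from E. coli BL21-CodonPlus and were purified on Ni–NTA. They were incubated at 200 nM for 1 h at 25 °C on a custom Agilent array that had been made double-stranded with Cy5-dUTP, with 50 µM zinc acetate present, and the array was washed.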

Chain of OsWRKY34 (Q0JBA9 entry or part of it): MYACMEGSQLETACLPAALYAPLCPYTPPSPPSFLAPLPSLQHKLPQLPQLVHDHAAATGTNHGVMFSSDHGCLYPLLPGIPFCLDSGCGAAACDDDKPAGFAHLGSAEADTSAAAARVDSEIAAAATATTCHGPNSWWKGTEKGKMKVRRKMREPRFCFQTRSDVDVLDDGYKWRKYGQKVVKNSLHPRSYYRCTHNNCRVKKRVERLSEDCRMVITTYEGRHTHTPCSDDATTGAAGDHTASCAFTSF

Sequence	binding signal
TGGTGGTTTTCGTCGTCGTCGTCGTCGTCGGCTTCATATACGGAGTCACCTAGTGCAG	10100 fluorescence intensity (a.u.)
CACTCTGCCTCACCTCACCTCACCTCACGTCCTCACCTCCCGGAGTCACCTAGTGCAG	10300 fluorescence intensity (a.u.)
ACAGCGACCTTTTGCTGCAAAGCTTTGTTGGGTTTGGGCTCGGAGTCACCTAGTGCAG	8470 fluorescence intensity (a.u.)
TGCCAGCACAAATCTCGAAGCACATCCAATGATCCAAGACCGGAGTCACCTAGTGCAG	9540 fluorescence intensity (a.u.)
ATCTTCCCTTACAGTGACATCCTTTGTTCTTGCCGTCTCTCGGAGTCACCTAGTGCAG	17600 fluorescence intensity (a.u.)
AATTGTAAAGTTGACTTTAATGTTTTTTTTATTGTGGTTTCGGAGTCACCTAGTGCAG	8740 fluorescence intensity (a.u.)
GCCGCGCACGCCGTCATCTCTTTTTCGTTCCATACTTCTCCGGAGTCACCTAGTGCAG	10700 fluorescence intensity (a.u.)
TTGTTTCCTATACTTCCTACCAAATGTTCTGATTTTACTGCGGAGTCACCTAGTGCAG	9520 fluorescence intensity (a.u.)
GGGTGGGTGGGGCGGTGCTTTCCTGGAGATGGGAGAGTGGCGGAGTCACCTAGTGCAG	23000 fluorescence intensity (a.u.)
CCTAGACCCCTTCTCACGCCGCCAGCCCGTCACACCGAGTCGGAGTCACCTAGTGCAG	8790 fluorescence intensity (a.u.)
TCCGTCTGTCTATAGCTACTATTAAAGGAGGGGAGGCTCTCGGAGTCACCTAGTGCAG	8130 fluorescence intensity (a.u.)
GAGATATCGTTGACTTTTAGCATAACATAGACCATTCAGCCGGAGTCACCTAGTGCAG	18300 fluorescence intensity (a.u.)
GCGCTACGGACGGAAGAGACGGAGTGGCACGGAATAAAGACGGAGTCACCTAGTGCAG	61600 fluorescence intensity (a.u.)
CTCCGTCGCTGACTGCAACCTCCACCCACACGGCACCCATCGGAGTCACCTAGTGCAG	8090 fluorescence intensity (a.u.)
TTTCTTTTGCATTTTCCCTGTTCCATATCGTTTTTTTCTCCGGAGTCACCTAGTGCAG	8560 fluorescence intensity (a.u.)
AGGCTATCGTATGACTTTCTTCTGCTTTCATTTGTGTTCACGGAGTCACCTAGTGCAG	15300 fluorescence intensity (a.u.)
ATACTCCCTCCGTTTCAAAATGTTTGACACCGTTGACTTTCGGAGTCACCTAGTGCAG	12500 fluorescence intensity (a.u.)
AGGTGGAGGTGGGGAGGATGCGGGAGAGGGAGGTGATGATCGGAGTCACCTAGTGCAG	14000 fluorescence intensity (a.u.)
GACAATTTCTTTTTCCGATGGGATTTTAGTTTTTTGTTTTCGGAGTCACCTAGTGCAG	9700 fluorescence intensity (a.u.)
CCGTTGACTTTTTAGTACATGTTTAACCGTTCGTCTTATTCGGAGTCACCTAGTGCAG	38600 fluorescence intensity (a.u.)
GTTGCTGTTTTTGATGGTCGTTGAGACAGATAGTTTGGTACGGAGTCACCTAGTGCAG	8360 fluorescence intensity (a.u.)

Sequence	binding signal
TCGCCTATCTCTCTATCTCTTTCGCCACCGCTTGCCTCTCCGGAGTCACCTAGTGCAG	9030 fluorescence intensity (a.u.)
CACTAATTGATCAATTGCACAACAAATTGCTTGAATAACGCGGAGTCACCTAGTGCAG	65500 fluorescence intensity (a.u.)
TTGGTCAAAGTCAAACTGCTTTAAGTTTGACCAAGTTTGTCGGAGTCACCTAGTGCAG	21500 fluorescence intensity (a.u.)
GTCCTGCTACGCATACTCTCCCCTCTGACTCTTTGCGCCACGGAGTCACCTAGTGCAG	8250 fluorescence intensity (a.u.)
TGACTTTTTAGCACATGTTTGACTGTTCGTCTTATTCAAACGGAGTCACCTAGTGCAG	10200 fluorescence intensity (a.u.)
GGCGGGGCGGATCCGAGGGGCGAAGTGGGTCGGGCGGCGGCGGAGTCACCTAGTGCAG	9480 fluorescence intensity (a.u.)
GTATGCATTATTATGCTGATTAATTTGGCCTGGTTATTTGCGGAGTCACCTAGTGCAG	8160 fluorescence intensity (a.u.)
CTTCCCTAAATGTTTGACACCGTTGACTTTTTAAAATATACGGAGTCACCTAGTGCAG	10500 fluorescence intensity (a.u.)
ATGGATGGGGATTCATTTGTTTGGTGAGTAGTGGTCGGGTCGGAGTCACCTAGTGCAG	9800 fluorescence intensity (a.u.)
GCCTTTGTCGGTCATGTTCCCATCGCTTTAGTTCTTCTCACGGAGTCACCTAGTGCAG	15000 fluorescence intensity (a.u.)
ATTGAAACATGATCCGAGTCATAGCCTGACTGGAATTCTTCGGAGTCACCTAGTGCAG	9120 fluorescence intensity (a.u.)
GGCCTCTCAACTGACCCGTCTGCGAAATATGTTTATTTTCCGGAGTCACCTAGTGCAG	8060 fluorescence intensity (a.u.)
GAATCATGTGCTATCTCGTTAATTATCTGCTCTTTTAGCTCGGAGTCACCTAGTGCAG	9000 fluorescence intensity (a.u.)
CTGTGCGGGAGGTGGAGATGGAGATGGTGGGTGGATCGGACGGAGTCACCTAGTGCAG	8630 fluorescence intensity (a.u.)
ACAAATTCCTGACTTCACGGTTTTCTATTTGGTTGTAATACGGAGTCACCTAGTGCAG	9590 fluorescence intensity (a.u.)
ATACCGCCTATTTGCCACTCGTTTTTCTTCTCTTGGGCCGCGGAGTCACCTAGTGCAG	18700 fluorescence intensity (a.u.)
TTATGCATCGATATATACCACATGTCAACCGATGAATTCACGGAGTCACCTAGTGCAG	9490 fluorescence intensity (a.u.)
GTACTATGTATTGTCCCATCGTTGTATAGGTTGGTTTTTTCGGAGTCACCTAGTGCAG	8240 fluorescence intensity (a.u.)
TTTTGCTTATCATATCATATATTTTCTAAGCTTGATTTTTCGGAGTCACCTAGTGCAG	8050 fluorescence intensity (a.u.)
GCGAACTCCGAGCGCGGAGGTTGAGGCGGCGGCGAGCGTGCGGAGTCACCTAGTGCAG	9820 fluorescence intensity (a.u.)
GCGGAGGTGGTGGTGGCCTTGGAGGAGGTGGCGGCGGAGGCGGAGTCACCTAGTGCAG	14300 fluorescence intensity (a.u.)
